Source: PubChem BioAssay (NCATS)
Results filed as inconclusive are left out. Values without a mark were called inactive. Calls of active or inactive are those of the source. Calls follow the shape of the dose curve; as a rule, active = well fitted inhibition curve with a large enough effect; inconclusive = small, poorly fitted or top-dose-only effect; inactive = flat fitted curve, though single readings scatter.

test system: HaCat; assay: Cytotoxic Profiling of Annotated Libraries Using Quantitative High-Throughput Screening (AID 1296008); conditions: Five cell lines viability, CellTiter-Glo ATP luminescence, 48-72 h; max response: active compounds read low; also: nearly all actives have a fitted effect of over 60% in size
How it was run: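 Cytotoxicity was measured as CellTiter-Glo ATP luminescence, read after 10 min at room temperature. Compound treatment of the cells lasted 48 or 72 hr at 37 degrees Celsius in a qHTS format.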
% is scaled to controls: 0 for no effect and ±100 for the full control effect; potency is read from the fitted curve at half-maximal effect.

| Compound | max response [%] | outcome | Potency |
| --- | --- | --- | --- |
| CCC1NC(=O)C2C(Cl)C(Cl)CN2C(=O)C(C(C)O)NC(=O)CC(c2ccccc2)NC(=O)C(CO)NC1=O (centres undefined) | 4.16 | – | – |
| COC(=O)C1(C)CCC(=O)C2(C)c3c(O)cc(C(C)C)cc3C(O)C(OC(C)=O)C12 (centres undefined) | -0.878 | – | – |
| C=C(C)[C@H]1O[C@H]2CC[C@@]3(C)[C@@](O)(CC[C@H]4[C@@H]5OC(C)(C)[C@H]6C[C@@H]7C(=C)Cc8c(Cl)cc9[nH]c(c5c9c8[C@@]76O)[C@@]43C)[C@]23O[C@@H]3[C@H]1O | 4.01 | – | – |
| C[C@@H]1C(=O)O[C@H]2[C@H](O)[C@@]34[C@@H]5OC(=O)[C@@]3(O[C@@H]3OC(=O)[C@@H](O)[C@@]34[C@H](C(C)(C)C)[C@H]5O)[C@@]12O | – | inactive | – |
| CCc1c(C(=O)C(N)=O)c2c(OCC(=O)OC)cccc2n1Cc1ccccc1 | -4 | – | – |
| COc1cc(CCNCc2ccccc2O)c(OC)cc1C#N | – | inactive | – |
| C=CC(C)(O)CC/C=C(\C)C(=O)O[C@H]1[C@H](O)[C@@H](CO)O[C@@H](OC(=O)[C@]23CCC(C)(C)CC2C2=CCC4[C@@]5(C)CC[C@H](O[C@@H]6O[C@H](CO[C@@H]7OC[C@H](O)[C@H](O)[C@H]7O[C@@H]7OC[C@@H](O)[C@H](O)[C@H]7O)[C@@H](O)[C@H](O)[C@H]6O)C(C)(C)C5CC[C@@]4(C)[C@]2(C)CC3)[C@@H]1OC1OC(C)C(O[C@@H]2OC[C@@H](O)[C@H](O[C@@H]3OC[C@@H](O)[C@H](O)[C@H]3O)[C@H]2O)C(O)C1O (some centres undefined) | – | inactive | – |
| Cc1cccc(NC(=O)N[C@@H]2N=C(c3ccccc3)c3ccccc3N(C)C2=O)c1 | – | inactive | – |
| COC(=O)N1CCN(C(=O)Cc2ccc(Cl)c(Cl)c2)[C@@H](CN2CCCC2)C1 | -8.83 | – | – |
| CC(N)Cc1c[nH]c2ccccc12 (centres undefined) | -7.15 | – | – |
| COC(=O)C1(C)CCC(O)C2(C)c3cc(O)c(C(C)C)cc3C(O)C(OC(C)=O)C12 (centres undefined) | – | inactive | – |
| C=C(CO)C(=O)O[C@H]1C/C(C)=C/CC/C(CO)=C/[C@H]2OC(=O)C(=C)[C@H]12 | – | inactive | – |
| C/C=C(\C)C(=O)OC1C(C)OC(OC2C(C)OC(OC3CCC4(C)C(=CCC5C4CCC4(C)C(C(C)OC6OC(COC7OC(CO)C(O)C(O)C7O)C(O)C(O)C6O)CCC54O)C3)CC2OC)C(O)C1OC (centres undefined) | – | inactive | – |
| CN1C(=O)c2ccccc2NC(=O)[C@]12O[C@@H]2c1ccccc1 | -12.1 | – | – |
| CN1[C@@H]2CC[C@H]1CC(OC(=O)C1C=Nc3ccccc31)C2 (some centres undefined) | 2.07 | – | – |
| COC(=O)C1(C)CCC(O)C2(C)c3c(O)cc(C(C)C)cc3C(O)C(OC(C)=O)C12 (centres undefined) | -12.7 | – | – |
| COC1C(O)C(OC2CCC3(C=O)C(CCC4C3CCC3(C)C(C5=CC(=O)OC5)CCC43O)C2)OC(C)C1OC1OC(CO)C(O)C(O)C1O (centres undefined) | – | – | 1720 nM (active) |
| CCCN1CCO[C@H]2c3cc(O)ccc3OC[C@@H]21 | 3.96 | – | – |
| N#CC(OC1OC(COC2OC(CO)C(O)C(O)C2O)C(O)C(O)C1O)c1ccccc1 (centres undefined) | – | inactive | – |
| CC(=O)OC12C(O)C(C)C3(O)C4C=C(C)C(=O)C4CC(CO)=CC3C1C2(C)C (centres undefined) | -13.8 | – | – |
| C[C@]12CC[C@H]3[C@@H]([C@H](O)CC4=CC(=O)CC[C@@]43C)[C@@H]1CC[C@@H]2O | -25.7 | – | – |
| COc1c(C(C)C)cc2c(c1O)[C@@]1(C(=O)O)CCCC(C)(C)C1CC2 (some centres undefined) | 0.977 | – | – |
| Clc1ccc(N2C[C@H]3CC[C@@H](C2)N3)nn1 | -0.574 | – | – |
| CN1C(=O)N(c2ccc(C#N)c(C(F)(F)F)c2)C(=O)[C@]1(CO)c1ccccc1 | 1.18 | – | – |
| CC1=C2C(=O)C3[C@@H](CC=C4C[C@@H](O)CC[C@@]43C)[C@@H]2CC[C@]12O[C@@H]1C[C@H](C)CN[C@H]1[C@H]2C (some centres undefined) | – | inactive | – |
| C=C[C@H]1[C@H](O[C@@H]2O[C@H](CO)[C@@H](O)[C@H](O)[C@H]2O)OC=C2C(=O)OCC[C@H]21 | 1.24 | – | – |
| CC1=CC2/C=C(\C)CCC(O)C3OC(C)(C)OC3CC(=O)OC23C(=O)NC(CC(C)C)C3C1C (centres undefined) | – | inactive | – |
| COc1cc2c(cc1OC)[C@@]13CCN4CC5=CCO[C@H]6CC(=O)N2[C@H]1[C@H]6[C@H]5C[C@H]43 | -7.03 | – | – |
| CC1=C2C[C@H]3[C@@H](CC=C4C[C@@H](O)CC[C@@]43C)[C@@H]2CC[C@]12O[C@@H]1C[C@H](C)CN[C@H]1[C@H]2C | 3.98 | – | – |
